# Compound activity deposited in PubChem BioAssay by several laboratories.
# MITF TRPM1 inh: inhibitors of MITF-dependent TRPM1 promoter reporter, primary screen, cell-based, SK-MEL-5, single point, luciferase | inhibition, % at 12.5 µM | SK-MEL-5 TRPM1 promoter luciferase, 24 h | 330,000 tested, 0.83% active;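 active means mean inhibition across replicates of 60% or more, whatever share of single replicates reaches that level; inconclusive means some that reach 60%, reason not given; inactive means mean inhibition across replicates below 60%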
# TWEAK-Fn14 inh: inhibitors of TWEAK-Fn14 signaling, primary screen, luciferase reporter cells, uHTS | TWEAK-stimulated Fn14 reporter cells, luciferase luminescence, 8 h | inhibition, % at 10 µM | 360,000 tested, 2% active | AID 1159606, 2016; in the data active means inhibition above about 50%
# TROY NFkB inh: inhibitors of TROY-driven NF-kB signaling, primary screen, Q293 LMP1-TROYcd cells, NF-kB luciferase, uHTS; inhibition, % at 10 µM; AID 1347056, 2019; 360,000 tested, 0.98% active; Q293 LMP1-TROYcd NF-kB luciferase reporter, 4 h;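 active means compounds whose plate-normalised and pattern-corrected inhibition of the luciferase reporter signal at the single screening dose is 50% or more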
# Shn3 inh set2: reduction of Shn3 3'UTR firefly luciferase signal, primary screen, Schnurri-3 inhibitor project, cell-based, Clone20 osteoblasts, set 2 | Clone20 osteoblast Shn3 3'UTR firefly luciferase, 24 h | inhibition, % at 12.5 µM | 360,000 tested, 0.52% active | AID 588674, 2011;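 active means mean inhibition of at least 75% with every replicate also reaching 75%; inconclusive means mean inhibition at least 75% but some replicate below; inactive means mean inhibition below 75%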;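 further: 0% = median of neutral control wells and 100% = pilot-screen positive control compound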
# Peg3 prom inh-1: Peg3 promoter-driven luciferase inhibitors, primary screen, cell-based, HeLa, luciferase luminescence | HeLa PEG-Prom luciferase reporter, overnight | AID 588405, 2011 | inhibition, % at 20 µM | 360,000 tested, 1.7% active;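 active means inhibition of at least 50% at 20 µM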
# EBV LMP1 NFkB: EBV LMP1-driven NF-kappaB luciferase reporter inhibitors, primary screen, cell-based, luminescence, single point. LMP1-induced NF-kappaB luciferase reporter cells. inhibition, % at 12.5 µM. 350,000 tested, 0.69% active. AID 504558, 2011; in the data active means inhibition above about 41%; inconclusive means no clear call, values can overlap the other calls;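 further: 0% = neutral control wells and 100% = reference inhibitor control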
# Peg3 prom inh-2: Peg3 promoter reporter inhibitors, retest, confirmation, cell-based, HeLa, luciferase reporter, single concentration. shares compounds with Peg3 prom inh-1. HeLa PEG-Prom luciferase reporter, luminescence, overnight. 1,300 tested, 84% active. inhibition, % at 20 µM. AID 602417, 2012;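 active means at 20 µM dose, 40% or more inhibition averaged across four replicates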
# The depositor's hits bear a star; ? = inconclusive; · = no result given. Sampled rows, rich in hits. Any-hit rate of the full collection: about 4.1%.
SMILES,MITF TRPM1 inh,TWEAK-Fn14 inh,TROY NFkB inh,Shn3 inh set2,Peg3 prom inh-1,EBV LMP1 NFkB,Peg3 prom inh-2
CCOC(=O)c1c(C)n(C)c2ccc(OC)c(NC(=O)CCN3CCC(Cc4ccccc4)CC3)c12,-3,3,-2,3,-3,4,·
O=C(CCCN1C(=O)/C(=C/c2ccccc2Cl)SC1=S)NNC(=O)c1ccc(Cl)cc1Cl,48,17,37,42,66*,38,43*
Cc1c(C(=O)N2CCN(c3ccc(F)cc3)CC2)sc2ncnc(N3CCN(c4ccccn4)CC3)c12,36,60*,53*,30,50*,25,87*
Cc1nc(SCC(=O)c2cccc([N+](=O)[O-])c2)n[nH]1,5,-44,-11,9,-8,55*,·
N/C(=N\OC(=O)c1ccc(Cl)cc1Cl)c1ccccn1,33,100*,80*,63,68*,56*,12
Cc1ccc(-c2nc3ncccc3o2)cc1NC(=O)Cc1ccc(Cl)cc1,-9,-6,7,-3,51*,0,25
Cc1oc(-c2ccccc2Cl)nc1CS(=O)(=O)CC(=O)NCCN1CCOCC1,·,-6,-7,-14,7,10,·
CCCC(=O)N1CCCC(c2cc(C(=O)Nc3ccccc3)no2)C1 (centres undefined),·,95*,83*,32,54*,·,47*
Cc1ccccc1-c1nc(CN2CCC(C(=O)NC3CCN(Cc4ccccc4)CC3)CC2)c(C)o1,30,-8,-7,33,56*,-31,-7
Nc1cccc2nc3ccccc3cc12,85*,-32,-62,-59,95*,-14,99*
CCN(C[C@H]1N[C@@](C)(C(=O)OC)[C@H]2C(=O)N(C)C(=O)[C@@H]12)S(=O)(=O)c1ccc(-c2ccccc2)cc1,4,2,-5,15,5,-2,·
CCN1CCN(c2ccc(NC(=O)c3cc(OC)c(OC)c(OC)c3)cc2)CC1,-8,-20,-11,2,10,-3,·
Cc1nc(NC(=O)/C=C/c2ccccc2)sc1C(=O)Nc1ccc(Cl)cc1,29,-30,-2,57,53*,5,23
O=C(CCNS(=O)(=O)c1ccccc1F)NC1CCCCCC1,-9,-15,0,3,-21,4,·
Cc1ccc(C(=O)Nc2ccccc2C(=O)O)cc1S(=O)(=O)NCc1ccccc1,7,-6,14,2,11,-3,·
Cc1c(C#N)c(N)nc2c3c(sc12)NC(=O)CC3c1ccc(Cl)cc1 (centres undefined),31,15,11,67,68*,18,48*
Cc1ccn2c(Nc3ccc4c(c3)OCO4)c(-c3ccccn3)nc2c1,33,-13,9,75,-17,2,·
Cc1ccc2c(c1)COc1c3ccc(C(=O)O)cc3nn1-2,70*,81*,-56,-9,89*,-5,36
O=C(c1ccccc1)N1CCN(c2ccc(N3CCOCC3)nn2)CC1,-1,-1,-3,-3,13,-14,·
COc1ccccc1N1C(=O)c2cccnc2C1=O,2,4,0,0,8,-1,·
Cc1ccc(OCC(=O)c2cc(C)n(-c3ccccc3)c2C)c([N+](=O)[O-])n1,37,85*,59*,49,80*,66*,80*
COc1ccccc1NC(=O)Nc1nc(C(N)Cc2ccc(C(F)(F)F)cc2)cs1 (centres undefined),·,22,18,82*,96*,·,·
O=C(CN(c1ccc(Cl)cc1)S(=O)(=O)c1ccc(Cl)c([N+](=O)[O-])c1)NCCc1ccccc1,51,-5,-21,36,87*,9,31
CN1C(=O)CON=C1c1cccc2ccccc12,·,1,7,-3,-5,·,·
COC(=O)Nc1ccc(N2CCOCC2)c(S(=O)(=O)N2CCOCC2)c1,5,-9,1,-14,0,1,·
SMILES,MITF TRPM1 inh,TWEAK-Fn14 inh,TROY NFkB inh,Shn3 inh set2,Peg3 prom inh-1,EBV LMP1 NFkB,Peg3 prom inh-2
O=C(Nc1ccc2c(c1)C(=O)OC2)c1ccccc1Cl,-40,-24,-4,-16,-37,-9,·
CCOC(=O)c1c(C)[nH]c(C(=O)OCC(=O)Nc2sccc2C(N)=O)c1C,38,84*,64*,82,70*,16,73*
COc1cc(OC)c2c(-c3ccccc3)cc(=O)oc2c1C(CCN1CCOCC1)c1ccc2c(c1)OCO2 (centres undefined),-4,-4,7,14,-3,6,·
Cc1ccc2oc(C(=O)Nc3ccc(S(=O)(=O)Nc4ncccn4)cc3)c(C)c2c1,-11,-9,-4,19,-6,4,·
CN(Cc1ccccc1)C(=O)c1ccc(Nc2nc(C(N)Cc3ccccc3)cs2)nc1 (centres undefined),·,-13,0,27,93*,·,90*
O=C(O)[C@@H]1CC(O)CN1C(=O)CCc1c[nH]c2ccccc12 (some centres undefined),-1,0,-20,6,-24,2,·
CC(c1nnc(SCC(=O)c2c(N)n(C3CC3)c(=O)[nH]c2=O)n1-c1ccc(F)cc1)N(C)C (centres undefined),1,18,4,-17,5,-3,·
O=C(NC(=O)c1ccccc1O)c1ccc(C(F)(F)F)cc1,·,24,3,-22,-116,·,·
CCN(CC)CCSc1nnc2c3cc(C)ccc3n(Cc3ccccc3)c2n1,·,-8,5,18,64*,·,46*
COc1ccc(/C=C/C(=O)Nc2ccccc2C(=O)O)cc1OC,-2,98*,84*,23,12,18,·
COc1ccc(C(=O)NC(Cn2ccnc2)C(C)(C)C)cc1OC1CCN(C(C)C)CC1 (centres undefined),1,8,13,7,5,-1,·
C#CC[N+](C)(C)CCCCCCCCCC,12,23,9,43,34,14,·
Cc1cc(C)n(C(=O)c2cc([N+](=O)[O-])cc([N+](=O)[O-])c2)n1,-1,-4,1,3,1,5,·
C/C(CC(=O)Nc1cccc(F)c1)=N\NC(=O)c1ccncc1,-3,-9,-22,6,7,1,·
Cn1c(=O)c2sccc2n2c(CCCC(=O)NC3CCN(Cc4ccccc4)CC3)nnc12,7,11,13,20,-11,0,·
Cc1ccc(-n2[nH]c(=O)c(-c3ccccn3)c2C)cc1,83*,101*,81*,79,73*,66*,59*
CC(C)(C)OC(=O)CC(S(=O)(=O)c1ccccc1)S(=O)(=O)c1ccccc1,·,31,2,59,82*,-4,97*
